A short description of experiment [1]: compounds binding Alexa647 anti-His antibody – biochemical, small-molecule microarray, 635 nm fluorescence, artefact control for SMM control protein annotation, primary screen (AID 1128).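 Note: score merges feature fluorescence with signal-to-noise for each printed compound spot.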 Conditions: higher = more signal.
The test system of experiment [2] is Human papillomavirus type 1a E7 protein (residues 1-88). Briefly: HPV1a E7 small-molecule binders, primary screen, biochemical, small-molecule microarray, residues 1-88, 635 nm (AID 1129). The note with it: small-molecule microarray binding, fluorescence 635 nm; higher = more signal.
In experiment [3] the target is Focal adhesion kinase 1 (Homo sapiens) (UniProt Q05397). Briefly: PTK2 protein binding on printed compound slides – biochemical, small-molecule microarray, 635/667 nm fluorescence, BSA, DTT, primary screen (AID 1130).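 Note: composite of spot emission at 667 nm and signal to noise over triplicate slides.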 Conditions: 635 nm fluorescence, higher = more signal.
Focal adhesion kinase 1 (Homo sapiens), sequence (Q05397 whole entry, looked up): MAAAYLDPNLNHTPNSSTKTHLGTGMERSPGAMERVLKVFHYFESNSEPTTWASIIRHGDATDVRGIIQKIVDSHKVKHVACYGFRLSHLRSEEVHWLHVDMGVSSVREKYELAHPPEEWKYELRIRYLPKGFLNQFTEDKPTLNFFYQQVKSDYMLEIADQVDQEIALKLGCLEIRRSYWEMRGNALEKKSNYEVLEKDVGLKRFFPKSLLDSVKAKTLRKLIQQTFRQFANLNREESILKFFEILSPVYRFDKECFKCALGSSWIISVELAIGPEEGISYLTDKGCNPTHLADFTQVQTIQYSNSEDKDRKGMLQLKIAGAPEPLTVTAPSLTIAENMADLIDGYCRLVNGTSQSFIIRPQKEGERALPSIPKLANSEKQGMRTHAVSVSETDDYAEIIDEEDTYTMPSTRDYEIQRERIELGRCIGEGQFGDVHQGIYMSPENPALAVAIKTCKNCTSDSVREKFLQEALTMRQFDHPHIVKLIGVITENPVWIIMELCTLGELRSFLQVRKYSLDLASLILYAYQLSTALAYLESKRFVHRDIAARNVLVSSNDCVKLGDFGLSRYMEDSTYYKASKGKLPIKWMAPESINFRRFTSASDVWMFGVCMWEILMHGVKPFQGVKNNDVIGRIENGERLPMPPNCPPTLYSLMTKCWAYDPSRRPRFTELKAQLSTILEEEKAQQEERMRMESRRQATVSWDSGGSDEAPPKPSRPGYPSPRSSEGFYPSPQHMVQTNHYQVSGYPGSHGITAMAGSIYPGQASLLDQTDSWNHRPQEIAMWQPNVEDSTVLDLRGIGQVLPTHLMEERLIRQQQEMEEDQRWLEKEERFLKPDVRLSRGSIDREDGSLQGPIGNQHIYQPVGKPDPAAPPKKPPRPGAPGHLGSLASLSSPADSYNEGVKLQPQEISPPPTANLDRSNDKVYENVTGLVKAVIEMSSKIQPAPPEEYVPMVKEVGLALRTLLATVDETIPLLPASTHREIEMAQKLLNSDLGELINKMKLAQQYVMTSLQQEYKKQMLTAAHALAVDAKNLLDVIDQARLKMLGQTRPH
In experiment [4] the test system is Fibrinogen (Alexa647-labelled). The experiment is described as follows: Alexa647-fibrinogen binding to printed small molecules – biochemical, small-molecule microarray, 635/667 nm fluorescence, artefact control for SMM control-protein annotation, profiling panel (AID 1131).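 Note: z-score merges 667 nm fluorescence with per-spot signal-to-noise over triplicate slides.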 Conditions: fibrinogen-A647 binding fluorescence, higher = more signal.
Experiment [5] has as its target Follistatin (Homo sapiens) (UniProt P19883). The experiment is described as follows: FST protein binding to printed compounds – biochemical, small-molecule microarray, 635/667 nm fluorescence, primary screen (AID 1132). The note with it: 635 nm fluorescence, higher = more signal.
The target of experiment [6] is Fibroblast growth factor 2 (Homo sapiens) (UniProt P09038). Briefly: basic fibroblast growth factor binding to printed compounds – biochemical, small-molecule microarray, 635/667 nm fluorescence, primary screen (AID 1133). The note with it: FGF2, fluorescence 635/667, higher = more signal.
Fibroblast growth factor 2 (Homo sapiens), sequence (P09038 whole entry, looked up): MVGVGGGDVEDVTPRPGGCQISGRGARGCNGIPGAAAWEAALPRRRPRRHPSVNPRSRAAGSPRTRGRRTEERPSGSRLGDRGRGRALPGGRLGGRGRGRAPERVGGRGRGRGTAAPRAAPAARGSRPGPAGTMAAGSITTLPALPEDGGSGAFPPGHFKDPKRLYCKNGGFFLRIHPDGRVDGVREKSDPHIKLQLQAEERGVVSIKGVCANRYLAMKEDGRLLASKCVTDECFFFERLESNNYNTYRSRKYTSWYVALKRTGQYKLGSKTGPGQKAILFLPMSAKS
The nature of experiment [7]: JC-1 mitochondrial potential readout, lung cancer cells – cell-based, A549, JC-1 fluorescence, basal, 24 h, 100 nL, profiling panel (AID 1138).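 Note: A549 lung adenocarcinoma cells under basal conditions with no added stimulus; test concentration not given here.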 Conditions: higher = more signal.
Experiment [8] has as its system Lefty1. Briefly: Lefty1 protein binding to printed compounds – biochemical, small-molecule microarray, 635/667 nm fluorescence, primary screen (AID 1139). The note with it: fluorescence 635/667, higher = more signal.
Experiment [9] deals with wheat germ agglutinin (Triticum aestivum), Alexa647-labelled. Briefly: Alexa647-WGA lectin binding to printed small molecules – biochemical, small-molecule microarray, 635/667 nm fluorescence, artefact control for SMM control-protein annotation, profiling panel (AID 1140).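 Note: score merges 667 nm feature emission with signal to noise over triplicate slides.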 Conditions: WGA-A647 binding, 635 nm fluorescence, higher = more signal.
In experiment [10] the target is Luciferin 4-monooxygenase (Photinus pyralis) (UniProt P08659). Briefly: inhibition of purified Photinus pyralis luciferase – biochemical, luminescence, purified enzyme, 2006 set, primary screen (AID 1141).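 Note: cell-free assay with purified firefly luciferase at 100 ng per well in PBS; test concentration not given here.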 The note with it: purified firefly luciferase, SteadyGlo luminescence, 30 min; higher = more signal, called active from +8 up or from −8 down.
Luciferin 4-monooxygenase (Photinus pyralis), sequence (P08659 whole entry, looked up): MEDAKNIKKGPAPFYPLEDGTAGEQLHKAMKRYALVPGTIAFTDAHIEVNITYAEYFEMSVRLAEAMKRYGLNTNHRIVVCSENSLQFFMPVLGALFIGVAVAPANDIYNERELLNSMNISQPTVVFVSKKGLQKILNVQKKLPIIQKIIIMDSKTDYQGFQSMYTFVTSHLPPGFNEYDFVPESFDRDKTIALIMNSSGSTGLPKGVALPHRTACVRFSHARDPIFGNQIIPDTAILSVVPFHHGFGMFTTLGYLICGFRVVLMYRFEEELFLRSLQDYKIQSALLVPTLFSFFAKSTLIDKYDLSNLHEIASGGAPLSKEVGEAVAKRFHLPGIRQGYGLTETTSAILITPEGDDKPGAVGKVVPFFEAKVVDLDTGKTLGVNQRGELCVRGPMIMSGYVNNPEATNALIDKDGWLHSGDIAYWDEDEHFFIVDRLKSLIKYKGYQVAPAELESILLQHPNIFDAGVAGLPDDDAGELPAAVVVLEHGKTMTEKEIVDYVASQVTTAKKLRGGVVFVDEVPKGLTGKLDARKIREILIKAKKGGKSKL
Experiment [11] concerns Wnt5a (protein binding on small-molecule microarray). Briefly: small molecules binding Wnt5a protein – biophysical, small-molecule microarray, 635/667 nm fluorescence, primary screen (AID 1142).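 Note: fluorescence read at 667 nm with signal to noise per printed feature.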 Conditions: 635 nm fluorescence, higher = more signal.
Experiment [12] can be described thus: ATP-based viability of Huh7 replicon cells – cell-based, CellTiter-Glo luminescence, basal, 48 h, cytotoxicity control for HCV replication inhibitor project, primary screen (AID 1143).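 Note: Huh7 hepatoma cells carrying a hepatitis C replication reporter with no stimulus; test concentration not given here.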 The note with it: higher = more signal, called active from +8 up or from −8 down.
The nature of experiment [13]: Pseudomonas biofilm growth suppression – PAO1 strain, BacTiter-Glo luminescence, LB-PBS, primary screen (AID 1144). Conditions: P. aeruginosa PAO1 biofilm, 12 h, higher = more signal.
Experiment [14] can be described thus: basal CRE-LacZ reporter activity in PC12 – cell-based, unstimulated, primary screen (AID 1145). Conditions: no forskolin, luminescence, 4.5 h, higher = more signal, called active from +8 up or from −8 down.
Experiment [15] in a line: forskolin-driven CRE-LacZ activity in PC12 – cell-based, CRE-LacZ reporter, forskolin-stimulated, primary screen (AID 1146).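 Note: PC12 cells with 6xCRE LacZ reporter stimulated by forskolin 10 µM; beta-galactosidase reporter signal reflecting CREB driven transcription.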 The note with it: luminescence, 4.5 h, higher = more signal, called active from +8 up or from −8 down.
For experiment [16], the target named is Streptavidin (Streptomyces avidinii) (UniProt P22629). Briefly: compounds binding control protein streptavidin – biophysical, small-molecule microarray, 635/667 nm fluorescence, artefact control for SMM compound annotation, primary screen (AID 1147).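 Note: signal reflects streptavidin binding to arrayed compounds as a control protein.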 The note with it: higher = more signal.
Streptavidin (Streptomyces avidinii), sequence (P22629 whole entry, looked up): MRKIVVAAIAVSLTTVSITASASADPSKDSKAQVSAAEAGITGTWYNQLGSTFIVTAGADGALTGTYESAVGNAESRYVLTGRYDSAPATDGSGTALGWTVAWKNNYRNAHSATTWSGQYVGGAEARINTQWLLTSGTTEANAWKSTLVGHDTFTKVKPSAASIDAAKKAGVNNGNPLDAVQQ
A short description of experiment [17]: probe aInhba binding on compound microarray – biochemical, small-molecule microarray, 635/667 nm fluorescence, primary screen (AID 1148).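 Note: score merges 667nm spot fluorescence with signal-to-noise for antibody binding to printed compounds.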 Conditions: higher = more signal.
In experiment [18] the target is Torsin-1A (Homo sapiens) (UniProt O14656). The experiment is described as follows: TOR1A wild-type binding on microarray – cell lysate, small-molecule microarray, lysate, 635/667 nm, primary screen (AID 1149). Conditions: COS7 hTOR1A-WT lysate, 635 nm fluorescence, higher = more signal.
Torsin-1A (Homo sapiens), sequence (O14656 whole entry, looked up): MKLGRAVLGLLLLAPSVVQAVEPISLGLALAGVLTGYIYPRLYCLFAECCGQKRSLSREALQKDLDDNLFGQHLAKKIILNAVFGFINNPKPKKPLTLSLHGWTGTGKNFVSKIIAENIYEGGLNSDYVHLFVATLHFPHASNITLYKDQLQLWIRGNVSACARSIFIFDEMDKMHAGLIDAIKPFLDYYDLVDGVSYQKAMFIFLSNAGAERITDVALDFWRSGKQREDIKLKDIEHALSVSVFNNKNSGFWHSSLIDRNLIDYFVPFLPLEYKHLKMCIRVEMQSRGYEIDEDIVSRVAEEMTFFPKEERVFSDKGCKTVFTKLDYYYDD
For experiment [19] the target is unchanged. Briefly: torsin A mutant lysate binding on microarrays – cell lysate, small-molecule microarray, COS7 lysate, 635/667 nm fluorescence, primary screen (AID 1150).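 Note: score pools 667 nm emission and signal to noise measuring lysate protein binding.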 Conditions: COS7 hTOR1A mutant lysate, 635 nm fluorescence, higher = more signal.
Experiment [20] deals with Sonic hedgehog protein (Shh). Briefly: Sonic hedgehog microarray binding compounds – biochemical, small-molecule microarray, 635/667 nm fluorescence, primary screen (AID 1151).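 Note: Shh protein binding to compounds spotted on small-molecule microarray slides; score combines spot fluorescence intensity with signal-to-noise across triplicate slides.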 Conditions: 635 nm fluorescence, higher = more signal.

SMILES strings stand for the structures. Active and inactive are the calls of the source. Unless noted, the rule behind the calls is not given here.

Follistatin (Homo sapiens), sequence (P19883 whole entry, looked up): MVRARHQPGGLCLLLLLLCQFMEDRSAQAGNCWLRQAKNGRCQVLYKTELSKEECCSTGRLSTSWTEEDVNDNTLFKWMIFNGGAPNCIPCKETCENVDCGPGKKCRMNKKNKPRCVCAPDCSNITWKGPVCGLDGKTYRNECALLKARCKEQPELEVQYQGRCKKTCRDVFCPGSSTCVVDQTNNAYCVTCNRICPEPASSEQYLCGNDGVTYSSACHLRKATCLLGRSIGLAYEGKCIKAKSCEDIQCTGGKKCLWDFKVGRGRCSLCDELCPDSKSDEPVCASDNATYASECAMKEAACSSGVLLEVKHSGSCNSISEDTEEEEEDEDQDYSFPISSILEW

For the molecule `COc1ccc(/C=C/C=O)cc1`, the composite z-score is 0.0874 in experiment [1]; -0.238 in experiment [2]; -0.0113 in [3]; -1.76 in [4]; 0.853 in [5]; 0.138 in experiment [6]. In addition, the composite z-score in [8] was 0.321; in experiment [9], -0.367; in [11], 0.156; in experiment [16], 0.166; in experiment [17], -0.102; in experiment [18], -0.238. The composite z-score in experiment [19] came to 0.0564; in experiment [20] it was 1.6. Moreover, the z-score is 0.769 in [7]; -0.756 (inactive) in experiment [10]; 0.0307 (inactive) in [12]; -0.577 (inactive) in experiment [13]; 0.209 (inactive) in experiment [14]; 0.561 (inactive) in [15].

For `Cc1ccccc1C(O)C1C=CC2C(=O)N(c3ccccc3)C(=O)C2N1Nc1ccc(C(C)C)cc1` (stereo not given), the composite z-score in experiment [1] is 0.0147; in experiment [2], 1.14; in experiment [3], 0.655; in experiment [4], 0.997; in experiment [5] it was 1.02; in experiment [6], -0.144. Further, the composite z-score is 0.383 in experiment [8]; 0.882 in experiment [9]; 0.0944 in [11]; 1.26 in experiment [16]; 0.176 in experiment [17]; -0.0717 in experiment [18]. In addition, the composite z-score in [19] stood at 0.62; in [20], 0.214. Further, the z-score in experiment [7] was -0.504; in experiment [10], -0.263 (inactive); in experiment [12] it was -0.0816 (inactive); in [13] it was -0.481 (inactive); in [14], 0.812 (inactive); in experiment [15], 0.131 (inactive).

In the case of `O=C(CS)NCCCCCCNC(=O)[C@@H]1C[C@@H]2C(=O)NCC(=O)N2[C@@H]1c1cccc(OCCO)c1`, the composite z-score is 3.13 in experiment [1]; 1.23 in experiment [2]; 0.69 in experiment [3]; -0.993 in experiment [4]; 0.998 in experiment [5]; 1.4 in experiment [6]. The composite z-score in experiment [8] was -0.408; in experiment [9], -0.56; in experiment [11] it was 0.136; in experiment [16] it was 0.0478; in experiment [17] it was -0.613; in experiment [18] it was 1.29. Also, the composite z-score was found to be 1.28 in experiment [19] and 0.88 in experiment [20]. Also, the z-score in [7] was 0.609; in experiment [10] it was -1.02 (inactive); in [12], 0.429 (inactive); in experiment [13] it was -0.865 (inactive); in experiment [14], -0.252 (inactive); in experiment [15], -0.695 (inactive).

Take `CNS(=O)(=O)c1ccc(C)cc1`: the composite z-score in experiment [1] was -0.0728; in experiment [2] it was 0.668; in experiment [3], -0.163; in [4] it was -0.212; in [5], 0.884; in experiment [6], 0.917. The composite z-score in experiment [8] was 0.39; in experiment [9], 0.0044; in [11], 0.365; in experiment [16] it was 0.385; in [17], -0.231; in experiment [18] it was 0.293. The composite z-score in [19] came out at 0.371; in experiment [20] it was 0.962. Also, the z-score in experiment [7] was 1.55; in experiment [10], -1.2 (inactive); in experiment [12], -1.48 (inactive); in experiment [13] it was -0.307 (inactive); in experiment [14], -0.0576 (inactive); in experiment [15], -0.391 (inactive).

For `O=C1C[C@]2(c3ccc([N+](=O)[O-])cc3)C(=O)N(CC(F)(F)F)c3cc(CO)ccc3[C@H]2N1C1CCCCC1`, the composite z-score was -1.55 in [1]; -0.15 in [2]; 0.114 in [3]; -0.603 in [4]; -1.13 in experiment [5]; -0.808 in experiment [6]. Moreover, the composite z-score in experiment [8] was -1.44; in [9], -0.288; in experiment [11] it was -0.446; in [16] it was -0.463; in experiment [17], -0.0598; in experiment [18], -0.628. The composite z-score in experiment [19] is -0.611; in experiment [20], -0.444. For the same molecule, the z-score in experiment [7] is 0.673; in experiment [10], -1 (inactive); in experiment [12], 0.465 (inactive); in [13], 1.43 (inactive); in [14], -0.412 (inactive); in experiment [15], -0.496 (inactive).

These data come from PubChem BioAssay.
